The source of these data is PubChem BioAssay (EPA / NIEHS).

A structure can be active in one record and inactive in another. Activity calls are given as the source filed them. How the source made its calls: active means hit-call score of the fitted dose curve at least 0.9, where 1 is the maximum; inactive means score below 0.9.

One may read the AC50 as the concentration giving half of the maximal activity seen.

One experiment can be described thus: ATG_TA_CIS: Attagene CIS-FACTORIAL HepG2 Assay for human TA Basal Promoter (AID 2282964). The settings on record: HepG2 Attagene CIS-factorial TA basal promoter reporter; actives raise or lower the signal. The procedure, abridged:
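HepG2 cells transiently transfected with multiplexed cis-promoter reporter units, dosed 24 h. Reporter mRNA measured by RT-PCR, 6-FAM labelling, HpaI digestion and capillary electrophoresis; bidirectional fit versus DMSO baseline, serving as background control.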
In the case of `CC1=CC(=O)c2ccccc2C1=O`, the outcome was inactive.

`CC(C)(C)C1CCCCC1O` (stereo not given): the result was inactive.

Consider `CC(C)CCOCCC(C)C`, for which the molecule was classed as inactive.

On to `CCCCCCCCCCCCCC[n+]1ccccc1`, for which the AC50 was 8.99 µM (active).

In the case of `CCCCCCCC(OC)OC`, the call was inactive.

Regarding `O=CC(F)(F)C(F)(F)C(F)(F)C(F)F`, the molecule was classed as inactive.

On to `CCCCCCCCCCCCCCC`, for which the molecule was called inactive.

On to `O=C1OC(=O)C(F)(F)C1(F)F`, for which the molecule was classed as inactive.

Consider `COCN(COC)c1nc(N(COC)COC)nc(N(COC)COC)n1`, for which the call was inactive.

With `CC(=O)Nc1ccc(S(N)(=O)=O)cc1`, the outcome was inactive.

For the molecule `CCCCCCCCCCCC(=O)NCCCN(C)C`, the AC50 was 18.9 µM (active).

Take `C=CC(C)(CCC=C(C)C)OC(C)=O` (stereo not given): the result was inactive.

Turning to `O=C(OC(=O)C(F)(F)C(F)(F)F)C(F)(F)C(F)(F)F`, the outcome was inactive.

Consider `C[N+](C)(CCCNS(=O)(=O)CCC(F)(F)C(F)(F)C(F)(F)C(F)(F)C(F)(F)C(F)(F)F)CC(=O)[O-]`, for which the molecule was called inactive.

In the case of `CCOC(=O)CN[C@@H](C(=O)N1CC[C@H]1C(=O)NCc1ccc(/C(N)=N/O)cc1)C1CCCCC1`, the result was inactive.

As for `CC(O)COc1ccccc1` (stereo not given), the molecule was classed as inactive.

As for `CCC(C)c1ccccc1O` (stereo not given), the molecule was called inactive.

`C/C=C/C(=O)C1=C(C)CCCC1(C)C`: the call was inactive.

Turning to `O=C(NCc1ncc(C(F)(F)F)cc1Cl)c1c(Cl)cccc1Cl`, the molecule was classed as inactive.

For the molecule `CCCCCC(C)OC(=O)COc1ccc(Cl)c2cccnc12` (stereo not given), the molecule was called inactive.

Consider `O=S(=O)(O)C(F)(F)C(F)(F)C(F)(F)C(F)(F)C(F)(F)C(F)(F)C(F)(F)C(F)(F)C(F)(F)C(F)(F)F`, for which the result was inactive.

`c1cc2cccc3c4cccc5cccc(c(c1)c23)c54`: the result was inactive.

`CCCCC(CC)C(=O)OCCOCCOCCOCCOC(=O)C(CC)CCCC` (stereo not given): the molecule was classed as inactive.

With `CCCCCCCCCCCCOC(=O)c1cc(O)c(O)c(O)c1`, the result was inactive.

On to `CCOC(C)=O`, for which the result was inactive.

In the case of `Cc1ccccc1OCC(=O)O`, the call was inactive.

Consider `NCc1cccc(CN)c1`, for which the call was inactive.

`CC(C)(C)c1ccc(CCC=O)cc1`: the call was inactive.

With `CC(=O)CC(C)C`, the molecule was called inactive.

For the molecule `NNc1nc(-c2ccc([N+](=O)[O-])cc2)cs1`, the molecule was classed as inactive.

Turning to `OCC(F)(F)C(F)(F)C(F)(F)C(F)(F)C(F)(F)C(F)(F)C(F)(F)C(F)(F)C(F)(F)C(F)(F)C(F)(F)F`, the call was inactive.

For `COC(=O)C(F)(F)C(F)(F)C(F)(F)F`, the molecule was called inactive.

Consider `CCOC=O`, for which the molecule was classed as inactive.

For the molecule `CCCCCCCCCCCC[N+](C)(C)CCCCCCCCCCCC`, the AC50 was 26.3 µM (active).

As for `CCCCCCCCCC=CCC1CC(=O)OC1=O` (stereo not given), the molecule was called inactive.

As for `FC(F)(F)C(F)(F)C(F)(F)Br`, the result was inactive.

As to `Oc1cccc2c(O)cccc12`, the call was inactive.

Another experiment is described as follows: ATG_TCF_b_cat_CIS: Attagene CIS-FACTORIAL HepG2 Assay for human T-Cell-Factor with beta-catenin (TCF/b-cat) (AID 2282965). The following applies: HepG2 TCF/beta-catenin cis-reporter transcription, actives raise or lower the signal. The procedure, abridged:
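Endogenous TCF/LEF activity read as reporter transcript level via RT-PCR and capillary electrophoresis fluorescence in transfected HepG2, 24 h exposure; gain or loss of signal fitted against DMSO controls.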
Regarding `CC1=CC(=O)c2ccccc2C1=O`, the molecule was classed as inactive.

In the case of `CC(C)(C)C1CCCCC1O` (stereo not given), the result was inactive.

`CC(C)CCOCCC(C)C`: the molecule was classed as inactive.

On to `CCCCCCCCCCCCCC[n+]1ccccc1`, for which the call was inactive.

Turning to `CCCCCCCC(OC)OC`, the result was inactive.

As for `O=CC(F)(F)C(F)(F)C(F)(F)C(F)F`, the molecule was classed as inactive.

For the molecule `CCCCCCCCCCCCCCC`, the molecule was called inactive.

As to `O=C1OC(=O)C(F)(F)C1(F)F`, the molecule was called inactive.

Consider `COCN(COC)c1nc(N(COC)COC)nc(N(COC)COC)n1`, for which the result was inactive.

`CC(=O)Nc1ccc(S(N)(=O)=O)cc1`: the result was inactive.

As to `CCCCCCCCCCCC(=O)NCCCN(C)C`, the AC50 is 17.5 µM (active).

With `C=CC(C)(CCC=C(C)C)OC(C)=O` (stereo not given), the outcome was inactive.

With `O=C(OC(=O)C(F)(F)C(F)(F)F)C(F)(F)C(F)(F)F`, the result was inactive.

For `C[N+](C)(CCCNS(=O)(=O)CCC(F)(F)C(F)(F)C(F)(F)C(F)(F)C(F)(F)C(F)(F)F)CC(=O)[O-]`, the AC50 is 0.000979 µM (active).

Take `CCOC(=O)CN[C@@H](C(=O)N1CC[C@H]1C(=O)NCc1ccc(/C(N)=N/O)cc1)C1CCCCC1`: the molecule was called inactive.

Take `CC(O)COc1ccccc1` (stereo not given): the molecule was called inactive.

For the molecule `CCC(C)c1ccccc1O` (stereo not given), the AC50 was 164 µM (active) and the molecule was called inactive.

Turning to `C/C=C/C(=O)C1=C(C)CCCC1(C)C`, the AC50 was 62.7 µM (active).

Regarding `O=C(NCc1ncc(C(F)(F)F)cc1Cl)c1c(Cl)cccc1Cl`, the outcome was inactive.

With `CCCCCC(C)OC(=O)COc1ccc(Cl)c2cccnc12` (stereo not given), the call was inactive.

In the case of `O=S(=O)(O)C(F)(F)C(F)(F)C(F)(F)C(F)(F)C(F)(F)C(F)(F)C(F)(F)C(F)(F)C(F)(F)C(F)(F)F`, the molecule was classed as inactive.

For `c1cc2cccc3c4cccc5cccc(c(c1)c23)c54`, the outcome was inactive.

Turning to `CCCCC(CC)C(=O)OCCOCCOCCOCCOC(=O)C(CC)CCCC` (stereo not given), the result was inactive.

`CCCCCCCCCCCCOC(=O)c1cc(O)c(O)c(O)c1`: the molecule was called inactive.

Turning to `CCOC(C)=O`, the molecule was classed as inactive.

In the case of `Cc1ccccc1OCC(=O)O`, the call was inactive.

For the molecule `NCc1cccc(CN)c1`, the molecule was classed as inactive.

As for `CC(C)(C)c1ccc(CCC=O)cc1`, the AC50 is 162 µM (active).

As for `CC(=O)CC(C)C`, the molecule was called inactive.

`NNc1nc(-c2ccc([N+](=O)[O-])cc2)cs1`: the call was inactive.

With `OCC(F)(F)C(F)(F)C(F)(F)C(F)(F)C(F)(F)C(F)(F)C(F)(F)C(F)(F)C(F)(F)C(F)(F)C(F)(F)F`, the molecule was classed as inactive.

Regarding `COC(=O)C(F)(F)C(F)(F)C(F)(F)F`, the result was inactive.

`CCOC=O`: the molecule was called inactive.

Consider `CCCCCCCCCCCC[N+](C)(C)CCCCCCCCCCCC`, for which the AC50 is 25.4 µM (active).

`CCCCCCCCCC=CCC1CC(=O)OC1=O` (stereo not given): the result was inactive.

Consider `FC(F)(F)C(F)(F)C(F)(F)Br`, for which the call was inactive.

For the molecule `Oc1cccc2c(O)cccc12`, the call was inactive.
